Our source for the growth values is PubChem BioAssay (NCI).

Molecules are shown by their SMILES. The panel holds about 83,000 compounds, 20% with a hit somewhere; the sample as a whole holds those more often.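 Step 1: grow cells in 96-well plates. Step 2: add test compound at a single concentration. Step 3: incubate 48 h. Step 4: record percent growth.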 Calls of active or inactive are those of the source. The calls were made as follows: active = growth percent below 10; inactive = the rest.

The subject of the assay is NCI/ADR-RES ovarian. As to the kind of experiment: NCI-60 one-dose screen, 48 h (100 = growth as untreated, 0 = no growth, -100 = all killed). As to conditions: 10 µM unless noted.
Turning to `N#C/C(=C\c1ccc(-c2ccc(Cl)cc2)o1)C(=O)Nc1ncc(Cc2ccc(Br)cc2)s1`, the growth was 8.56% (active).
The result for `O=C(COc1ccc(/C=C2\C(=O)Nc3ccc(Cl)cc32)cc1)Nc1ccc(Cl)cc1` reads 59.6% (inactive).
The result for `CC(O)c1cccc(/C(N)=N/C(N)=N/c2nc3ccccc3s2)c1` (stereo not drawn) reads 95.6% (inactive).
The result for `Cn1c(SCC(=O)c2ccc(Br)cc2)nc2ccccc2c1=O` reads 96.5% (inactive); that for `NC(N)=NS(=O)(=O)c1ccc(N=Nc2c(N)nn(-c3ccc([N+](=O)[O-])cc3[N+](=O)[O-])c2N)cc1`, 99.3% (inactive).
With `Cc1cc2nc3c4cc(C#N)ccc4n(CCN(C)C)c3nc2cc1C`, the growth is 5.29% (active).
The result for `O=C(CCCCCCN1CC(=O)N2[C@@H](c3cccs3)c3[nH]c4ccccc4c3C[C@H]2C1=O)NO` reads 90.4% (inactive); that for `O=C(CSc1nc2ccccc2c(=O)n1CCc1ccccc1)Nc1ccc(S(=O)(=O)Nc2ccc(Cl)nn2)cc1`, 91.7% (inactive); that for `CC1=C(C)C(=O)C(Nc2ccc(C)c(C)c2)=C(Br)C1=O`, 82.7% (inactive).
The result for `COc1cc(/C=C2/C(=O)Nc3ccc(Cl)cc32)ccc1OCc1ccc(Cl)cc1` reads 88.3% (inactive); that for `Cc1ccc2c(n1)C(=O)C(Cl)=C(Nc1ccc(C(C)C)cc1)C2=O`, 49.9% (inactive); that for `CN1CCN(c2ccc(Nc3nc(NCCNS(=O)(=O)c4ccccc4)c4sccc4n3)cc2)CC1`, 101% (inactive).
The result for `CNC(=O)c1cc(N2CCc3cc(NC(=O)Nc4ccc(N5CCN(C)CC5)c(C(F)(F)F)c4)ccc32)ccn1` reads 97.4% (inactive).
